Measurements from ChEMBL document CHEMBL4808148, “HDAC6 screening dataset using tau-based substrate in an enzymatic assay yields selective inhibitors and activators” (2021).
About 390 (7%) of roughly 5,600 compounds showed an effect of 50% or more. The sample as a whole holds a higher share of strong results than the screen did. Starred links: 1 amine or outer side, 2 acyl side, 3 side chain; linkers in the order of their positions; H or OH if unused. Positions of bridges follow the written chain, without caps; N, C: chain ends. Non-standard residues stand in square brackets, D forms with d. Residues, ends and D or L forms follow the SMILES beside them. dTrp(2-Me) = Cc1[nH]c2ccccc2c1C[C@@H](N)C(=O)O; X5 = O=C(CCC[*:2])[*:1]

Key:
[1] = biological target: T1, Protein deacetylase HDAC6 (Homo sapiens) (UniProt Q9UBN7); conditions: at 10 µM
T1 sequence (whole entry): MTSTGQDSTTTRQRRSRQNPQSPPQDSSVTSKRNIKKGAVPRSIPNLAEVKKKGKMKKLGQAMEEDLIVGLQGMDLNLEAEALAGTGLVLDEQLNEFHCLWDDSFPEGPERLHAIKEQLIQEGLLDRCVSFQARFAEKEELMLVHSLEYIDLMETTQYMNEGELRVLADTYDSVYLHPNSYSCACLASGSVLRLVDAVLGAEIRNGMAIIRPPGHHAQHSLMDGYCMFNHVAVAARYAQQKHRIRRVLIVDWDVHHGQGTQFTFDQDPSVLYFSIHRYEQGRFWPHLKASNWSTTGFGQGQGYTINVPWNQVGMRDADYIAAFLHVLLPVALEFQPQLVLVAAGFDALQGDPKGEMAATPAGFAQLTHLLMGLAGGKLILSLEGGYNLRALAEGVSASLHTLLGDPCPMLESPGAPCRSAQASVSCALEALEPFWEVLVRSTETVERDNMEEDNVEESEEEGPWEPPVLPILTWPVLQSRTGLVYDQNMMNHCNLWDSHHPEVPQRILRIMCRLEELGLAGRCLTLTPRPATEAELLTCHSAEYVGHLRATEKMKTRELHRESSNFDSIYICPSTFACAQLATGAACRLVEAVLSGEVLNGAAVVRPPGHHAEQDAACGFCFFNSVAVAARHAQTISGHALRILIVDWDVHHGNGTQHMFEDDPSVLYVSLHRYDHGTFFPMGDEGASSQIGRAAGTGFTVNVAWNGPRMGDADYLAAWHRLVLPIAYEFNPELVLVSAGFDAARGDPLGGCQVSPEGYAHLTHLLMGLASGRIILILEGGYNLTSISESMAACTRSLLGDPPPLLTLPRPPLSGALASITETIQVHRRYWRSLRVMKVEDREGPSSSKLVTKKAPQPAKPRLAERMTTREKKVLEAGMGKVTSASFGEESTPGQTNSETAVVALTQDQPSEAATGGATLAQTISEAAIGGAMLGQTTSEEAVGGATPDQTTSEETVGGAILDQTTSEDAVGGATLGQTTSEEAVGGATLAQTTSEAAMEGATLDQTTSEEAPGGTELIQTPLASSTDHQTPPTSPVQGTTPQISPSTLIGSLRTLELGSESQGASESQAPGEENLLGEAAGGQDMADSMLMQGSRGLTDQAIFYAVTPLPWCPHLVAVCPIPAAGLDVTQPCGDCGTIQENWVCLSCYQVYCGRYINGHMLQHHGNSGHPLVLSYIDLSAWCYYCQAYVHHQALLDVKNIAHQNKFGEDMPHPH

[2] = biological target: Protein deacetylase HDAC6 (Homo sapiens) (UniProt Q9UBN7); conditions: at 10 µM; remark: listed apart in the source

Molecule | inhibition [1] [%] | inhibition [2] [%]
Cc1cc(OI)c(C(C)C)cc1-c1cc(C(C)C)c(OI)cc1C | 7.55 | 
CCCCOC(=O)c1ccc(N)cc1 | 44.5 | 
O=C1NCCN1CCN1CCC(c2cn(-c3ccc(F)cc3)c3ccc(Cl)cc23)CC1 | 3.95 | 
CC[C@H](C)[C@@H]1NC(=O)[C@H](Cc2ccc(OC)cc2)NC(=O)CCCSC[C@@H](C(=O)N2CCC[C@H]2C(=O)N[C@@H](CC(C)C)C(=O)NCC(N)=O)NC(=O)[C@H](CC(N)=O)NC(=O)[C@H](CCC(N)=O)NC1=O (Y(Me)IQNCPLG-NH2; linker N-5 via X5) | 11 | 
CCCCN1CC(O)C(O)C(O)C1CO (stereo not drawn) | -6.7 | 
CN1C(=O)/C(=C2/C(=O)Nc3ccccc32)c2ccccc21 | 32.9 | 
CC[C@@H]1C[C@H](N(Cc2cc(C(F)(F)F)cc(C(F)(F)F)c2)C(C)=O)c2cc(C(F)(F)F)ccc2N1C(=O)OC(C)C | 3.27 | 
N#CC1(c2ccc(NC(=O)c3cccnc3NCc3ccncc3)cc2)CCCC1 | 51.4 | 
Cc1cnc(Nc2ccc(OCCN3CCCC3)cc2)nc1Nc1cccc(S(=O)(=O)NC(C)(C)C)c1 | 25 | 
BIS(MALTOLATO)OXOVANADIUM(IV), CHEMBL286447 |  | 51.3
C/N=C(/NC#N)NCCSCc1csc(NC(=N)N)n1 | 4.88 | 
OCc1ccccc1O[C@@H]1O[C@H](CO)[C@@H](O)[C@H](O)[C@H]1O | -9.23 | 
O=C(O)c1cc(O)c2c(c1)C(=O)c1cccc(O)c1C2=O | 24.6 | 
CCOc1ccc(-c2nc(-c3cccc4c3CCC4NCCO)no2)cc1OCC (stereo not drawn) | 26.2 | 
O=c1ncn2nc(Sc3ccc(F)cc3F)ccc2c1-c1c(Cl)cccc1Cl | 36.3 | 
O=C(CCNNC(=O)c1ccncc1)NCc1ccccc1 | -0.28 | 
CC(C)(COP(=O)(O)OP(=O)(O)OC[C@H]1O[C@@H](n2cnc3c(N)ncnc32)[C@H](O)[C@@H]1OP(=O)(O)O)[C@@H](O)C(=O)NCCC(=O)NCCS | 15.2 | 
CC[C@H](CO)Nc1nc(NCc2ccc(-c3ccccn3)cc2)c2ncn(C(C)C)c2n1 | 22.9 | 
O=C(Nc1c(Cl)cncc1Cl)c1ccc(OC(F)F)c(OCC2CC2)c1 | -1.25 | 
ANTIMONY POTASSIUM TARTRATE TRIHYDRATE, CHEMBL2097098 |  | 31.4
CC(C)OC(=O)c1cc2c(OCC(O)CNC(C)(C)C)cccc2[nH]1 (stereo not drawn) | 17 | 
O[C@@H]1CO[C@H]2[C@@H]1OC[C@@H]2O | 0.18 | 
CN(C)C(=O)N[C@H]1CC[C@H](CCN2CCN(c3cccc(Cl)c3Cl)CC2)CC1 | 18.9 | 
O=C(c1ccc(F)cc1)C1CCN(CCn2c(=S)[nH]c3ccccc3c2=O)CC1 | 13.2 | 
O[C@@H](COc1cccc2ncccc12)CN1CCN([C@@H]2c3ccccc3[C@@H]3[C@H](c4ccccc42)C3(F)F)CC1 | 10.7 | 
Cc1ccc(-c2ccc(C)cn2)nc1 | 100 | 

Molecule | inhibition [1] [%] | inhibition [2] [%]
CSc1ccc2c(c1)C(N1CCN(C)CC1)Cc1ccccc1S2 (stereo not drawn) | 62.7 | 
CC1(C)Oc2ccc(C#N)cc2[C@@H](N2CCCC2=O)[C@@H]1O | -9.16 | 
COc1ccc(/C=C\c2cc(OC)c(OC)c(OC)c2)cc1O | 14.7 | 
CC(C)[C@H]1c2ccc(F)cc2CC[C@@]1(CCN(C)CCCc1nc2ccccc2[nH]1)OC(=O)C1CC1 | 15.1 | 
CSc1ccc(C(=O)/C=C/c2cc(C)c(OC(C)(C)C(=O)O)c(C)c2)cc1 | -7.51 | 
CN(C)c1ccc(/C=C2\C(=O)Nc3ccccc32)cc1 | 101 | 
O=c1c(O)c(-c2cc(O)c(O)c(O)c2)oc2cc(O)cc(O)c12 | 100 | 
CC1CS(=O)(=O)CCN1/N=C/c1ccc([N+](=O)[O-])o1 (stereo not drawn) | -9.63 | 
Cc1c(NC(=O)N2CCOCC2)ccc2c1c1ccccc1n2C(C)C | 21.6 | 
O=C(NC1CCC1)c1ccc(C#Cc2cccc(F)c2)nc1 | 53.6 | 
CN1CC(=O)N=C1NC(=O)Nc1cccc(Cl)c1 | 89.3 | 
NC(CC(F)C(=O)O)C(=O)O (racemic) | 38.9 | 
COC1CCN(c2cccc(-c3cc(NC(C)=O)nc(-n4nc(C)cc4C)n3)n2)CC1 | 20.5 | 
CCCc1c(OCCCCc2nnn[nH]2)ccc(C(C)=O)c1O | 4.66 | 
c1ccc(-c2ccc(CNc3nc(-c4ccccn4)nnc3-c3ccccc3)cc2)cc1 | 58.9 | 
CC(C)[C@@H](C)/C=C/[C@@H](C)[C@H]1CC[C@H]2/C(=C/C=C3\C[C@@H](O)CC[C@@H]3C)CCC[C@]12C | 11.8 | 
COc1ccc2[nH]c([S+]([O-])Cc3ncc(C)c(OC)c3C)nc2c1 (stereo not drawn) | 16.1 | 
CCO[C@@H](Cc1ccc(OCCc2ccc(OS(C)(=O)=O)cc2)cc1)C(=O)O | -7.27 | 
OC[C@H]1O[C@@H](Oc2cc(O)cc(/C=C/c3ccc(O)cc3)c2)[C@H](O)[C@@H](O)[C@@H]1O | 31.5 | 
CC(C)c1ccc2oc3nc(N)c(C(=O)O)cc3c(=O)c2c1 | 98.2 | 
Nc1nccc2c1ncn2[C@@H]1C=C(CO)[C@@H](O)[C@H]1O | -4.17 | 
VERTEPORFIN, CHEMBL5314346 |  | 22.2
C=CCN(C)CCCCCCOc1ccc(C(=O)c2ccc(Br)cc2)c(F)c1 | 8.93 | 
Cc1nc2c(OCc3ccccc3)cccn2c1CC#N | 76.9 | 
CCCCOc1ccc(C(=O)Nc2ccc(F)cc2F)cc1 | 69.8 | 
NCCCC(N)C(=O)O (stereo not drawn) | -5.26 | 

Molecule | inhibition [1] [%] | inhibition [2] [%]
CN1CCN(C(=O)c2nc3ccc(Cl)cc3[nH]2)CC1 | 16.2 | 
COc1ccc2c(c1)N(C[C@H](C)CN(C)C)c1ccccc1S2 | 14.6 | 
COC(=O)N1CCN(Cc2cccc(NC(=O)Nc3ccc(C)nc3)c2F)CC1 | 57.5 | 
N=C(N)NCCC[C@@H](N)C(=O)N[C@@H](CCCNC(=N)N)C(=O)N1CCC[C@H]1C(=O)N1C[C@H](O)C[C@H]1C(=O)NCC(=O)N[C@@H](Cc1cccs1)C(=O)N[C@@H](CO)C(=O)N1Cc2ccccc2C[C@@H]1C(=O)N1[C@H](C(=O)N[C@@H](CCCNC(=N)N)C(=O)O)C[C@@H]2CCCC[C@@H]21 | 31.7 | 
COc1cc(C(=O)NCc2ccc(OCCN(C)C)cc2)cc(OC)c1OC | 6.33 | 
Cc1[nH]c2ccccc2c1C[C@@H](NC(=O)[C@@H](N)Cc1c[nH]cn1)C(=O)N[C@@H](C)C(=O)N[C@@H](Cc1c[nH]c2ccccc12)C(=O)N[C@H](Cc1ccccc1)C(=O)N[C@@H](CCCCN)C(N)=O (H-H[dTrp(2-Me)]AW[dF]K-NH2) | -0.06 | 
c1ccc(N2CCN(CCCOc3ccc4c(c3)OCO4)CC2)cc1 | 8.38 | 
CCCOc1ccc2[nH]c(NC(=O)OC)nc2c1 | 31.6 | 
COC1=C(OC)C(=O)C(C/C=C(\C)CC/C=C(\C)CC/C=C(\C)CC/C=C(\C)CC/C=C(\C)CC/C=C(\C)CC/C=C(\C)CC/C=C(\C)CC/C=C(\C)CCC=C(C)C)=C(C)C1=O | 4.15 | 
CCCC(=O)OCOC(=O)C1=C(C)NC(C)=C(C(=O)OC)C1c1cccc(Cl)c1Cl (stereo not drawn) | 44.1 | 
CC(=O)[C@H]1CC[C@H]2[C@@H]3C[C@H](C)C4=CC(=O)CC[C@]4(C)[C@H]3[C@@H](O)C[C@]12C | 19.3 | 
O=C1c2ccccc2C(Cc2ccncc2)(Cc2ccncc2)c2ccccc21 | 3.99 | 
Cc1ccccc1/N=N/c1ccc(NC(=O)c2ccnn2C)c(C)c1 | 36.7 | 
Cc1c(C2CCN(CCc3ccccc3)CC2)noc1-c1ccc(Cl)cc1 | 5.51 | 
AURANOFIN, CHEMBL1366 |  | -8.98
CC(C)=CCC[C@](C)(O)[C@@H]1CC=C(C)CC1 | 18.6 | 
COc1cc2ncnc(Nc3cccc(Br)c3)c2cc1OC | 16.9 | 
CN(C)CCN1C(=O)c2cccc3cc(N)cc(c23)C1=O | 24.8 | 
CC(C)(C)c1ccc(/C=C/C(=O)Nc2ccc3c(c2)OCCO3)cc1 | -7.4 | 
CCCC(=O)C1(c2ccccc2)CCN(C(=O)[C@@H](Cc2ccc(OC)cc2)NC(=O)[C@@H](N)Cc2cncn2C)CC1 | 4.5 | 
Cc1ccc(C(=O)c2cc(O)c(O)c([N+](=O)[O-])c2)cc1 | -8.08 | 
CC[C@@]1(O)C(=O)OCc2c1cc1n(c2=O)Cc2c-1nc1cc(F)c(C)c3c1c2[C@@H](N)CC3 | 45.5 | 
Cc1ccsc1/C=C/C1=NCCCN1C | 1.45 | 
O=C(O)CCNc1cc(N2CCc3ccccc3CC2)nc(-c2cccnc2)n1 | -1.98 | 
O=C(O)c1cccc(-c2noc(-c3ccccc3F)n2)c1 | 105 | 
CC(=O)Oc1ccccc1C(=O)Oc1cccc(CO[N+](=O)[O-])c1 | 48.1 | 

Molecule | inhibition [1] [%] | inhibition [2] [%]
CCOC(=O)Nc1ccc2c(c1)N(C(=O)CN(CC)CC)c1ccccc1CC2 | 18.9 | 
COc1ccc(CC(=O)NC(N/C(=N/C#N)Nc2cccc3ncccc23)C(C)(C)C)cc1OC (stereo not drawn) | 17.5 | 
O=C(CCCc1ccc(-c2ccccc2F)cc1)Nc1ccc(O)cc1 | 24 | 
N=C(N)NCCC[C@H](NC(=O)c1sccc1NS(=O)(=O)c1cccc2nsnc12)C(=O)O | -2.5 | 
CN1CCN(CCCCN2C(=O)CN(/N=C/c3ccc(-c4ccc(Cl)cc4)o3)C2=O)CC1 | -7.57 | 
Cn1nnc(-c2ccc(-c3ccc(N4C[C@H](CO)OC4=O)cc3F)cn2)n1 | 67.9 | 
CNC(=O)c1c(C)oc2cc(Oc3ncnc4cc(OC)c(OC)cc34)ccc12 | -6.42 | 
CCCCCCCCCCCCCCCC(=O)N[C@@H](CCC(=O)NCCCC[C@H](NC(=O)[C@H](C)NC(=O)[C@H](C)NC(=O)[C@H](CCC(N)=O)NC(=O)CNC(=O)[C@H](CCC(=O)O)NC(=O)[C@H](CC(C)C)NC(=O)[C@H](Cc1ccc(O)cc1)NC(=O)[C@H](CO)NC(=O)[C@H](CO)NC(=O)[C@@H](NC(=O)[C@H](CC(=O)O)NC(=O)[C@H](CO)NC(=O)[C@@H](NC(=O)[C@H](Cc1ccccc1)NC(=O)[C@@H](NC(=O)CNC(=O)[C@H](CCC(=O)O)NC(=O)[C@H](C)NC(=O)[C@@H](N)Cc1cnc[nH]1)[C@@H](C)O)[C@@H](C)O)C(C)C)C(=O)N[C@@H](CCC(=O)O)C(=O)N[C@@H](Cc1ccccc1)C(=O)N[C@H](C(=O)N[C@@H](C)C(=O)N[C@@H](Cc1c[nH]c2ccccc12)C(=O)N[C@@H](CC(C)C)C(=O)N[C@H](C(=O)N[C@@H](CCCNC(=N)N)C(=O)NCC(=O)N[C@@H](CCCNC(=N)N)C(=O)NCC(=O)O)C(C)C)[C@@H](C)CC)C(=O)O | 102 | 
CC[S+]([O-])c1nc(-c2cccc(OCc3ccccc3)c2)cc(C(F)(F)F)n1 (stereo not drawn) | 21.6 | 
N[C@H](C(=O)O)c1ccc(O)c(C(=O)O)c1 | -8.79 | 
O=C(O)c1cnn(-c2nc3cc(OC(F)(F)F)c(Cl)cc3[nH]2)c1 | 59.5 | 
Antimonyl (potassium tartrate trihydrate), CHEMBL2097098 |  | 13.3
CCN1CCN(Cc2ccc(Nc3ncc(F)c(-c4cc(F)c5nc(C)n(C(C)C)c5c4)n3)nc2)CC1 | -7.99 | 
Nc1nc2c(c(N3CCNCC3)n1)CCC1=C2[C@@H]2CCCC[C@@H]2O1 | -3.26 | 
Cc1cccc(/C=N/Nc2cc(N3CCOCC3)nc(OCCc3ccccn3)n2)c1 | 1.14 | 
Cc1ccc(NC(=O)c2ccc(CN3CCN(C)CC3)cc2)cc1Nc1nccc(-c2cccnc2)n1 | 36.3 | 
CC1(C)C(/C=C/C=C/C=C/C=C2\N(CCCCS(=O)(=O)O)c3ccc4ccccc4c3C2(C)C)=[N+](CCCCS(=O)(=O)[O-])c2ccc3ccccc3c21 | 21.1 | 
Nc1nc(=O)c2c([nH]1)NC[C@H](CNc1ccc(C(=O)N[C@@H](CCC(=O)O)C(=O)O)cc1)N2C=O | 3.47 | 
N#Cc1cnc2cnc(NCc3cccnc3)cc2c1Nc1ccc(F)c(Cl)c1 | -0.05 | 
OCc1ccc(-c2ccc(-c3ccc(CO)s3)o2)s1 | 102 | 
O=C(Cc1ccc(-c2ccc(OCCN3CCOCC3)cc2)cn1)NCc1ccccc1 | 9.75 | 
Sc1nc2ccccc2s1 | 52.6 | 
CCC(C)(C)C(=O)C(=O)N1CCC[C@H]1C(=O)OCCCc1cccnc1 | -5.62 | 
O=C(O)C[C@H]1CC[C@H](c2ccc(NC(=O)c3nnc(Nc4ccc(F)c(F)c4)o3)cc2)CC1 | 35.2 | 
CC(C)C(C(=O)Nc1nccs1)c1ccc(Cl)cc1 (stereo not drawn) | 10.4 | 
